# Assay results taken from the supplement of paper PMC12282887.
# ± gives the standard deviation of the averaged measurements.
# Experiments:
# Assay in all cases: promoter activity interaction Z-score (Lux/OD deviation from empty-vector control); higher = stronger promoter induction by the compound
# [1] = test system: E. coli BW25113 acrABp lux reporter
# Outline: (§1)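 At 37°C, E. coli BW25113 reporter cultures in 40 µl LB Lennox in 384-well plates were read for OD600 and luminescence every 30 min for 12 h. Windows were 0–8 h for wild type and 1–9 h for deletion strains, and wells under 10% of the median growth value were removed. The score is the Z-transformed residual of growth-normalised luminescence against a control fit.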
# [2] = test system: E. coli BW25113 marRABp lux reporter
# Outline: as §1
# [3] = test system: E. coli BW25113 micFp lux reporter
# Outline: as §1
# [4] = test system: E. coli BW25113 ompFp lux reporter
# Outline: as §1
# [5] = test system: E. coli BW25113 robp lux reporter
# Outline: as §1
# [6] = test system: E. coli BW25113 soxSp lux reporter
# Outline: as §1
# [7] = test system: E. coli BW25113 tolCp lux reporter
# Outline: as §1
# [8] = 18.9 µg/ml, genetic background: wild type
# [9] = 18.9 µg/ml, genetic background: ΔmarA
# [10] = 18.9 µg/ml, genetic background: Δrob
# [11] = 18.9 µg/ml, genetic background: ΔsoxS
# [12] = 37.8 µg/ml, genetic background: wild type
# [13] = 37.8 µg/ml, genetic background: ΔmarA
# [14] = 37.8 µg/ml, genetic background: Δrob
# [15] = 37.8 µg/ml, genetic background: ΔsoxS
# [16] = 75.6 µg/ml, genetic background: wild type
# [17] = 75.6 µg/ml, genetic background: ΔmarA
# [18] = 75.6 µg/ml, genetic background: Δrob
# [19] = 75.6 µg/ml, genetic background: ΔsoxS
# [20] = 151.1 µg/ml, genetic background: wild type
# [21] = 151.1 µg/ml, genetic background: ΔmarA
# [22] = 151.1 µg/ml, genetic background: Δrob
# [23] = 151.1 µg/ml, genetic background: ΔsoxS
structure (smiles),measurement,setting,value
O=c1c(O)c(-c2ccc(O)c(O)c2)oc2cc(O)cc(O)c12 [Quercetin],promoter activity interaction Z-score,[1]; [8],0.0407 ± 0.033
same,promoter activity interaction Z-score,[1]; [9],0.285 ± 0.58
same,promoter activity interaction Z-score,[1]; [10],0.143 ± 0.3
same,promoter activity interaction Z-score,[1]; [11],-0.34 ± 0.38
same,promoter activity interaction Z-score,[1]; [12],-0.233 ± 0.072
same,promoter activity interaction Z-score,[1]; [13],-0.0432 ± 0.69
same,promoter activity interaction Z-score,[1]; [14],0.164 ± 0.29
same,promoter activity interaction Z-score,[1]; [15],-0.184 ± 0.31
same,promoter activity interaction Z-score,[1]; [16],0.12 ± 0.43
same,promoter activity interaction Z-score,[1]; [17],-0.0185 ± 1.1
same,promoter activity interaction Z-score,[1]; [18],0.926 ± 1.1
same,promoter activity interaction Z-score,[1]; [19],-0.604 ± 0.62
same,promoter activity interaction Z-score,[1]; [20],-0.353 ± 0.089
same,promoter activity interaction Z-score,[1]; [21],0.59 ± 0.8
same,promoter activity interaction Z-score,[1]; [22],-0.142 ± 0.23
same,promoter activity interaction Z-score,[1]; [23],-0.9 ± 0.8
same,promoter activity interaction Z-score,[2]; [8],0.0379 ± 0.17
same,promoter activity interaction Z-score,[2]; [9],-0.192 ± 0.25
same,promoter activity interaction Z-score,[2]; [10],-0.164 ± 0.21
same,promoter activity interaction Z-score,[2]; [11],0.203 ± 0.51
same,promoter activity interaction Z-score,[2]; [12],0.341 ± 0.79
same,promoter activity interaction Z-score,[2]; [13],0.116 ± 0.59
same,promoter activity interaction Z-score,[2]; [14],0.248 ± 0.078
same,promoter activity interaction Z-score,[2]; [15],0.179 ± 0.43
same,promoter activity interaction Z-score,[2]; [16],0.82 ± 0.64
same,promoter activity interaction Z-score,[2]; [17],0.9 ± 0.12
same,promoter activity interaction Z-score,[2]; [18],-0.0348 ± 0.087
same,promoter activity interaction Z-score,[2]; [19],0.129 ± 0.45
same,promoter activity interaction Z-score,[2]; [20],1.13 ± 0.91
same,promoter activity interaction Z-score,[2]; [21],0.91 ± 0.61
same,promoter activity interaction Z-score,[2]; [22],0.867 ± 0.51
same,promoter activity interaction Z-score,[2]; [23],0.0221 ± 0.045
same,promoter activity interaction Z-score,[3]; [8],-0.288 ± 0.045
same,promoter activity interaction Z-score,[3]; [9],-0.0462 ± 0.033
same,promoter activity interaction Z-score,[3]; [10],-0.011 ± 0.074
same,promoter activity interaction Z-score,[3]; [11],-0.324 ± 0.11
same,promoter activity interaction Z-score,[3]; [12],-0.188 ± 0.12
same,promoter activity interaction Z-score,[3]; [13],0.0255 ± 0.15
same,promoter activity interaction Z-score,[3]; [14],-0.0437 ± 0.18
same,promoter activity interaction Z-score,[3]; [15],0.101 ± 0.056
same,promoter activity interaction Z-score,[3]; [16],-0.0961 ± 0.062
same,promoter activity interaction Z-score,[3]; [17],0.0844 ± 0.079
same,promoter activity interaction Z-score,[3]; [18],-0.0403 ± 0.11
same,promoter activity interaction Z-score,[3]; [19],-0.101 ± 0.085
same,promoter activity interaction Z-score,[3]; [20],0.0699 ± 0.42
same,promoter activity interaction Z-score,[3]; [21],0.224 ± 0.17
same,promoter activity interaction Z-score,[3]; [22],0.00151 ± 0.41
same,promoter activity interaction Z-score,[3]; [23],-0.0142 ± 0.042
same,promoter activity interaction Z-score,[4]; [8],0.228 ± 0.3
same,promoter activity interaction Z-score,[4]; [9],-0.0494 ± 0.2
same,promoter activity interaction Z-score,[4]; [10],-0.0408 ± 0.12
same,promoter activity interaction Z-score,[4]; [11],-0.358 ± 0.37
same,promoter activity interaction Z-score,[4]; [12],5.13 ± 7
same,promoter activity interaction Z-score,[4]; [13],0.88 ± 1.6
same,promoter activity interaction Z-score,[4]; [14],1.304 ± 0.013
same,promoter activity interaction Z-score,[4]; [15],0.531 ± 0.91
same,promoter activity interaction Z-score,[4]; [16],0.467 ± 1.2
same,promoter activity interaction Z-score,[4]; [17],0.186 ± 0.5
same,promoter activity interaction Z-score,[4]; [18],0.616 ± 1.3
same,promoter activity interaction Z-score,[4]; [19],-0.383 ± 0.54
same,promoter activity interaction Z-score,[4]; [20],0.00251 ± 0.91
same,promoter activity interaction Z-score,[4]; [21],0.373 ± 2.1
same,promoter activity interaction Z-score,[4]; [22],1.79 ± 0.024
same,promoter activity interaction Z-score,[4]; [23],-0.395 ± 0.84
same,promoter activity interaction Z-score,[5]; [8],0.802 ± 0.18
same,promoter activity interaction Z-score,[5]; [9],0.257 ± 0.52
same,promoter activity interaction Z-score,[5]; [10],0.102 ± 0.22
same,promoter activity interaction Z-score,[5]; [11],0.13 ± 0.66
same,promoter activity interaction Z-score,[5]; [12],0.9459 ± 0.004
same,promoter activity interaction Z-score,[5]; [13],0.813 ± 0.4
same,promoter activity interaction Z-score,[5]; [14],0.818 ± 0.073
same,promoter activity interaction Z-score,[5]; [15],1.68 ± 0.85
same,promoter activity interaction Z-score,[5]; [16],0.907 ± 0.8
same,promoter activity interaction Z-score,[5]; [17],0.794 ± 0.53
same,promoter activity interaction Z-score,[5]; [18],0.226 ± 0.59
same,promoter activity interaction Z-score,[5]; [19],-0.114 ± 0.062
same,promoter activity interaction Z-score,[5]; [20],0.549 ± 0.61
same,promoter activity interaction Z-score,[5]; [21],0.417 ± 0.21
same,promoter activity interaction Z-score,[5]; [22],0.359 ± 0.075
same,promoter activity interaction Z-score,[5]; [23],0.712 ± 1.1
same,promoter activity interaction Z-score,[6]; [8],-0.413 ± 0.13
same,promoter activity interaction Z-score,[6]; [9],-0.385 ± 0.18
same,promoter activity interaction Z-score,[6]; [10],-0.267 ± 0.1
same,promoter activity interaction Z-score,[6]; [11],-0.281 ± 0.57
same,promoter activity interaction Z-score,[6]; [12],-0.368 ± 0.13
same,promoter activity interaction Z-score,[6]; [13],-0.526 ± 0.069
same,promoter activity interaction Z-score,[6]; [14],-0.179 ± 0.028
same,promoter activity interaction Z-score,[6]; [15],-0.0207 ± 0.51
same,promoter activity interaction Z-score,[6]; [16],-0.595 ± 0.016
same,promoter activity interaction Z-score,[6]; [17],-0.528 ± 0.057
same,promoter activity interaction Z-score,[6]; [18],-0.375 ± 0.034
same,promoter activity interaction Z-score,[6]; [19],-0.161 ± 0.89
same,promoter activity interaction Z-score,[6]; [20],-0.715 ± 0.13
same,promoter activity interaction Z-score,[6]; [21],-0.513 ± 0.048
same,promoter activity interaction Z-score,[6]; [22],-0.414 ± 0.054
same,promoter activity interaction Z-score,[6]; [23],-0.567 ± 1
same,promoter activity interaction Z-score,[7]; [8],-0.038 ± 0.65
same,promoter activity interaction Z-score,[7]; [9],-0.0776 ± 0.32
same,promoter activity interaction Z-score,[7]; [10],-0.506 ± 0.62
same,promoter activity interaction Z-score,[7]; [11],-0.651 ± 0.26
same,promoter activity interaction Z-score,[7]; [12],0.105 ± 0.049
same,promoter activity interaction Z-score,[7]; [13],0.271 ± 0.14
same,promoter activity interaction Z-score,[7]; [14],0.0838 ± 0.44
same,promoter activity interaction Z-score,[7]; [15],0.0451 ± 1.2
same,promoter activity interaction Z-score,[7]; [16],0.492 ± 0.9
same,promoter activity interaction Z-score,[7]; [17],0.253 ± 0.53
same,promoter activity interaction Z-score,[7]; [18],0.773 ± 0.82
same,promoter activity interaction Z-score,[7]; [19],-0.519 ± 0.18
same,promoter activity interaction Z-score,[7]; [20],0.00965 ± 1
same,promoter activity interaction Z-score,[7]; [21],0.125 ± 0.38
same,promoter activity interaction Z-score,[7]; [22],0.962 ± 1.8
same,promoter activity interaction Z-score,[7]; [23],-0.462 ± 0.4
